For assay [1], the target named is Mitogen-activated protein kinase 3 (Homo sapiens) (UniProt P27361). As to conditions: at 1 µM.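 Note: values are mean percent inhibition of MAPK3.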
Assay [2] has as its target SRSF protein kinase 3 (Homo sapiens) (UniProt Q9UPE1). The note with it: at 0.1 µM.
For assay [3] the target is unchanged. As to conditions: at 1 µM.
For assay [4], the target named is SRSF protein kinase 1 (Homo sapiens) (UniProt Q96SB4). As to conditions: at 0.1 µM.
Assay [5] shares this target. As to conditions: at 1 µM.
For assay [6], the target named is Phosphatidylinositol 4,5-bisphosphate 3-kinase catalytic subunit alpha isoform (Homo sapiens) (UniProt P42336). The note with it: at 0.1 µM.
Assay [7] shares this target. The note with it: at 1 µM.
In assay [8] the target is T1, Phosphatidylinositol 4,5-bisphosphate 3-kinase catalytic subunit delta isoform (Homo sapiens) (UniProt O00329).
T1 sequence (whole entry): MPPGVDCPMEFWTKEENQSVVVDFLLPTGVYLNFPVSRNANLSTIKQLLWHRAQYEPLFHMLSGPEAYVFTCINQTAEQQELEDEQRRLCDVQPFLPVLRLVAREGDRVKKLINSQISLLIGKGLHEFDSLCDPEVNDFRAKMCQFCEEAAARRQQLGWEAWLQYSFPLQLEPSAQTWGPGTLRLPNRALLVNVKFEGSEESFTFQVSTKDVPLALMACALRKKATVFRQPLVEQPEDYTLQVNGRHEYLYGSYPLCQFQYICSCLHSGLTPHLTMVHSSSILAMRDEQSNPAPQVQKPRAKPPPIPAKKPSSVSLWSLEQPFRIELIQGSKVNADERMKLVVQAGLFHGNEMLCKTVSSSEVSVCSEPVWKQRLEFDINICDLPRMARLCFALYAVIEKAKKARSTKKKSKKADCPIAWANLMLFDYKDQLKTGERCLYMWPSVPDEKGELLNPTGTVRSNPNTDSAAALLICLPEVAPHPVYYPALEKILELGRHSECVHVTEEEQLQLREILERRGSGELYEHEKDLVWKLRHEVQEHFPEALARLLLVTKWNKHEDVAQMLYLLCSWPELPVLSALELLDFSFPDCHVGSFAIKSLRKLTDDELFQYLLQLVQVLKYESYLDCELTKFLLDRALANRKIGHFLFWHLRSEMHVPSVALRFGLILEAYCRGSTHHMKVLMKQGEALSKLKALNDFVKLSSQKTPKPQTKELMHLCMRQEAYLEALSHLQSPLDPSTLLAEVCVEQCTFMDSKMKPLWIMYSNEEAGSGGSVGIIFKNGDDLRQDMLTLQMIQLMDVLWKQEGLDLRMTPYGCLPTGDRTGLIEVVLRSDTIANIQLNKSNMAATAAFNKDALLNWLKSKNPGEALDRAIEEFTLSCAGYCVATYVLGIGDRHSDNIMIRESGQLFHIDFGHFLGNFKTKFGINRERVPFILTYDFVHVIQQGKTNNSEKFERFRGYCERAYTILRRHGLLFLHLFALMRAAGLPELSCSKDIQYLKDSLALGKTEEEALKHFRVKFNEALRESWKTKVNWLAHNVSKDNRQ
As to conditions: at 0.1 µM.

For assay [9], the target named is T1, Phosphatidylinositol 4,5-bisphosphate 3-kinase catalytic subunit delta isoform (Homo sapiens). The note with it: at 1 µM.
Assay [10] addresses Phosphatidylinositol 4-kinase beta (Homo sapiens) (UniProt Q9UBF8). The note with it: at 0.1 µM.
For assay [11] the target is unchanged. The note with it: at 1 µM.
Assay [12] has as its target Sphingosine kinase 1 (Homo sapiens) (UniProt Q9NYA1). As to conditions: at 0.1 µM.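 Note: mean percent inhibition of SPHK1 activity, measured within the GSK PKIS screening panel.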
Assay [13] addresses Mitogen-activated protein kinase 14 (Homo sapiens) (UniProt Q16539). The note with it: at 0.1 µM.
For assay [14] the target is unchanged. The note with it: at 1 µM.
For assay [15], the target named is Mitogen-activated protein kinase 11 (Homo sapiens) (UniProt Q15759). The note with it: at 0.1 µM.
The target is the same in assay [16]. As to conditions: at 1 µM.
Assay [17] concerns the target T2, Mitogen-activated protein kinase 13 (Homo sapiens) (UniProt O15264).
T2 sequence (whole entry): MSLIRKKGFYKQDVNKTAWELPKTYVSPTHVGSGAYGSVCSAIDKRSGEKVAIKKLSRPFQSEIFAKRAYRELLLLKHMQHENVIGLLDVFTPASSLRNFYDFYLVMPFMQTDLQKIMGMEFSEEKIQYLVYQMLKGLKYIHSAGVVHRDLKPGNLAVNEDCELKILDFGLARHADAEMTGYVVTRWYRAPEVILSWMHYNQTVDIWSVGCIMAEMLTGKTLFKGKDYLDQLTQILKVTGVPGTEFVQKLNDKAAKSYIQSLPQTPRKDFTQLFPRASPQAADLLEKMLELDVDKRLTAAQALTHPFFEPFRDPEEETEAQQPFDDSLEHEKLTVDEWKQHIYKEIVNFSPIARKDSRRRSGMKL
As to conditions: at 0.1 µM.

Assay [18] has as its target T2, Mitogen-activated protein kinase 13 (Homo sapiens). The note with it: at 1 µM.
The target of assay [19] is T3, Mitogen-activated protein kinase 12 (Homo sapiens) (UniProt P53778).
T3 sequence (whole entry): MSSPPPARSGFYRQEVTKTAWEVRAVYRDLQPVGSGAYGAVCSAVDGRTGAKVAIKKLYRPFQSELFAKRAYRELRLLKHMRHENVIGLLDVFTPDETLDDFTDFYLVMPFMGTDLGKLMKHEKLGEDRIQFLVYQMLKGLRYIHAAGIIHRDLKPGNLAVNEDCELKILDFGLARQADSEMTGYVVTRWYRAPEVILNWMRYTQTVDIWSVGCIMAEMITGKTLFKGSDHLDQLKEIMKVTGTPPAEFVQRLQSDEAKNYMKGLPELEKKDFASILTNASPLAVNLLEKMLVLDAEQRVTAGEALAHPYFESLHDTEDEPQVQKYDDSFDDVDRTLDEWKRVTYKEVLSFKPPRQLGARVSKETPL
The note with it: at 0.1 µM.

In assay [20] the target is T3, Mitogen-activated protein kinase 12 (Homo sapiens). As to conditions: at 1 µM.

Sequence of Sphingosine kinase 1 (Homo sapiens) (Q9NYA1 whole entry): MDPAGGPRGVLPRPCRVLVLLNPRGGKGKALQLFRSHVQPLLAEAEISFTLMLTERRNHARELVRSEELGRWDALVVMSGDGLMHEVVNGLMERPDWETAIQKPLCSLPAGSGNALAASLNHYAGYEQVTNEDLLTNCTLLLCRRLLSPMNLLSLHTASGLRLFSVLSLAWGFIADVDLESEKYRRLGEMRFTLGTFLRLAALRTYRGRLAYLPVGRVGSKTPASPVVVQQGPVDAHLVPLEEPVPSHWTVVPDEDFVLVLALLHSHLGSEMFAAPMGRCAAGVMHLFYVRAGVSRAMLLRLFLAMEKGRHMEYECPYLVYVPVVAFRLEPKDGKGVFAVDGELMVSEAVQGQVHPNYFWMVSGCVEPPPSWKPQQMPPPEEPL
Sequence of Mitogen-activated protein kinase 14 (Homo sapiens) (Q16539 whole entry): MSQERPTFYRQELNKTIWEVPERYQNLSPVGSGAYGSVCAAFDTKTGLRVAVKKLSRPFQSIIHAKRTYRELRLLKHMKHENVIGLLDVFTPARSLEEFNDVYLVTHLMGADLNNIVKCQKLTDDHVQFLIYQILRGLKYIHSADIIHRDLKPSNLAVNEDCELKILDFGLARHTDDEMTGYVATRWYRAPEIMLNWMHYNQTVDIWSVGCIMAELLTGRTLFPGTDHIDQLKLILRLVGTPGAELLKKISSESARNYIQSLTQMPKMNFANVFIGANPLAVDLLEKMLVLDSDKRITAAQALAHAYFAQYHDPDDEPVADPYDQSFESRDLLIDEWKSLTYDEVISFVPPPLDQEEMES
Sequence of Phosphatidylinositol 4-kinase beta (Homo sapiens) (Q9UBF8 2-816 limits assumed): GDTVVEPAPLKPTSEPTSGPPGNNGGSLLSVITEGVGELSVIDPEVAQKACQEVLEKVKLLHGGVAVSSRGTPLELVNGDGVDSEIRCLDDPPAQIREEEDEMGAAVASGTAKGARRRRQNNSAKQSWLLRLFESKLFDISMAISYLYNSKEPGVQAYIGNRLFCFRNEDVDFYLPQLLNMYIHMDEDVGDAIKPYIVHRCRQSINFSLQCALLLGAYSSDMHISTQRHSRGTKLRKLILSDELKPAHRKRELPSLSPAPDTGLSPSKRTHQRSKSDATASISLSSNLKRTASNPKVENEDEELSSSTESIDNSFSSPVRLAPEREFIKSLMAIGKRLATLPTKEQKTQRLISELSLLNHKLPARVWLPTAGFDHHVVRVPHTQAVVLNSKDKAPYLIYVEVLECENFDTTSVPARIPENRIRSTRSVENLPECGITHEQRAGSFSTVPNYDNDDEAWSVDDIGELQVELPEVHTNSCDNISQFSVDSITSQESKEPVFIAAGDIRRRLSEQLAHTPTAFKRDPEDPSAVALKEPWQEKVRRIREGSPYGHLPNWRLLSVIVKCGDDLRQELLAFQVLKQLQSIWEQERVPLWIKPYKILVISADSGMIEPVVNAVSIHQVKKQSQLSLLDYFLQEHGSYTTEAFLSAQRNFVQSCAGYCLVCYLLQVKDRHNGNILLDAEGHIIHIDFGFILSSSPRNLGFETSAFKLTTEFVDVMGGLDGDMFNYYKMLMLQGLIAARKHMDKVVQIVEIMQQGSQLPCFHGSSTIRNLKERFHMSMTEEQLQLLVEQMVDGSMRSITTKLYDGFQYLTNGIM
Sequence of Mitogen-activated protein kinase 11 (Homo sapiens) (Q15759 whole entry): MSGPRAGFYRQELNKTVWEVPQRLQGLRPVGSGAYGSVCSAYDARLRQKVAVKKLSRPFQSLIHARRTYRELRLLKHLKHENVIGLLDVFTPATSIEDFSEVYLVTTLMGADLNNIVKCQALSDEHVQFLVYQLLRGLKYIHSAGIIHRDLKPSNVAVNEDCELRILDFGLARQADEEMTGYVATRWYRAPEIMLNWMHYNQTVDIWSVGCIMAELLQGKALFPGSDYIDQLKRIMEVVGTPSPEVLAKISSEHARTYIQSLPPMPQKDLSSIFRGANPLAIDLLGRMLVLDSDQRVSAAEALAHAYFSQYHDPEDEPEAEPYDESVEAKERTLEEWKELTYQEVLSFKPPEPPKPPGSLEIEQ
Sequence of Mitogen-activated protein kinase 3 (Homo sapiens) (P27361 whole entry): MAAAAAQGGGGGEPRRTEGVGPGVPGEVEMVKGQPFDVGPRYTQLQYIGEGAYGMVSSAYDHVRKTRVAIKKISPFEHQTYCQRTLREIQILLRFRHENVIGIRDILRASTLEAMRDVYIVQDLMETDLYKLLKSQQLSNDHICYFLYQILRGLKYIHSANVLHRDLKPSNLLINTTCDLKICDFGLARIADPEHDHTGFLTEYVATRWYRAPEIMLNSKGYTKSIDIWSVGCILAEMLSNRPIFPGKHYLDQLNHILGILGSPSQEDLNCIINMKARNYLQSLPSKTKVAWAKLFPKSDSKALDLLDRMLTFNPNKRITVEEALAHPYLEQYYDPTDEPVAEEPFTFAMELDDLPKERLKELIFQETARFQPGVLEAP
Sequence of SRSF protein kinase 1 (Homo sapiens) (Q96SB4 whole entry): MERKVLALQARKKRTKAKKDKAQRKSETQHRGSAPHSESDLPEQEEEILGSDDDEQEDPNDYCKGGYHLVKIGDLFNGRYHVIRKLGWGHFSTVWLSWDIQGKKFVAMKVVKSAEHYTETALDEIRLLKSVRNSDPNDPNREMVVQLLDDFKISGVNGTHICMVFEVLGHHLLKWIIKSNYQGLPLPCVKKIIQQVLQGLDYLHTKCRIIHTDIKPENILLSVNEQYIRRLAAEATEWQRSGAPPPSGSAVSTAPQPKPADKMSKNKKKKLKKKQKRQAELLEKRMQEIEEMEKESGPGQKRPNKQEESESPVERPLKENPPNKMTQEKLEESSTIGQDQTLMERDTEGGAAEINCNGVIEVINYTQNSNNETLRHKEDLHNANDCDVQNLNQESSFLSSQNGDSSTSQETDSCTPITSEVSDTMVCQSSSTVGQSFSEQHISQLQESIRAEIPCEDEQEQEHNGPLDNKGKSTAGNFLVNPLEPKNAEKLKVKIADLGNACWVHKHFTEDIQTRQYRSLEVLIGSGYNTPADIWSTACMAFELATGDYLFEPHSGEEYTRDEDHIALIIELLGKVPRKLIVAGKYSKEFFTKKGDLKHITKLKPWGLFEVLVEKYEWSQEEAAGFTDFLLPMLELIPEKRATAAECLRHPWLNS
Sequence of SRSF protein kinase 3 (Homo sapiens) (Q9UPE1 whole entry): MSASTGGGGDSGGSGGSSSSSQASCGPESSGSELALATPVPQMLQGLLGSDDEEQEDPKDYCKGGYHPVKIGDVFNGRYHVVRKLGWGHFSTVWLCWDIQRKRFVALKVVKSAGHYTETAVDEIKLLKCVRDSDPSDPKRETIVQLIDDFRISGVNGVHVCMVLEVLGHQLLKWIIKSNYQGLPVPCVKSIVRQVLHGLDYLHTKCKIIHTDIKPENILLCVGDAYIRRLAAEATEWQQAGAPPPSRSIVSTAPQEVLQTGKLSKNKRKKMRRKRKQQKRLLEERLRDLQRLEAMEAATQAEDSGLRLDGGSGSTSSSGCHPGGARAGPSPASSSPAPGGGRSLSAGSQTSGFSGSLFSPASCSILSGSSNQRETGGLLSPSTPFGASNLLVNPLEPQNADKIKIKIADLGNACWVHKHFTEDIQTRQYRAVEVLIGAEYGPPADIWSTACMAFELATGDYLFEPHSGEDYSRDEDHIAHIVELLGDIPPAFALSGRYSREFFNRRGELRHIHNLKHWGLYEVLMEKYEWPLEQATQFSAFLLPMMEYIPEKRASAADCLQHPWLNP
Sequence of Phosphatidylinositol 4,5-bisphosphate 3-kinase catalytic subunit alpha isoform (Homo sapiens) (P42336 whole entry, canonical isoform): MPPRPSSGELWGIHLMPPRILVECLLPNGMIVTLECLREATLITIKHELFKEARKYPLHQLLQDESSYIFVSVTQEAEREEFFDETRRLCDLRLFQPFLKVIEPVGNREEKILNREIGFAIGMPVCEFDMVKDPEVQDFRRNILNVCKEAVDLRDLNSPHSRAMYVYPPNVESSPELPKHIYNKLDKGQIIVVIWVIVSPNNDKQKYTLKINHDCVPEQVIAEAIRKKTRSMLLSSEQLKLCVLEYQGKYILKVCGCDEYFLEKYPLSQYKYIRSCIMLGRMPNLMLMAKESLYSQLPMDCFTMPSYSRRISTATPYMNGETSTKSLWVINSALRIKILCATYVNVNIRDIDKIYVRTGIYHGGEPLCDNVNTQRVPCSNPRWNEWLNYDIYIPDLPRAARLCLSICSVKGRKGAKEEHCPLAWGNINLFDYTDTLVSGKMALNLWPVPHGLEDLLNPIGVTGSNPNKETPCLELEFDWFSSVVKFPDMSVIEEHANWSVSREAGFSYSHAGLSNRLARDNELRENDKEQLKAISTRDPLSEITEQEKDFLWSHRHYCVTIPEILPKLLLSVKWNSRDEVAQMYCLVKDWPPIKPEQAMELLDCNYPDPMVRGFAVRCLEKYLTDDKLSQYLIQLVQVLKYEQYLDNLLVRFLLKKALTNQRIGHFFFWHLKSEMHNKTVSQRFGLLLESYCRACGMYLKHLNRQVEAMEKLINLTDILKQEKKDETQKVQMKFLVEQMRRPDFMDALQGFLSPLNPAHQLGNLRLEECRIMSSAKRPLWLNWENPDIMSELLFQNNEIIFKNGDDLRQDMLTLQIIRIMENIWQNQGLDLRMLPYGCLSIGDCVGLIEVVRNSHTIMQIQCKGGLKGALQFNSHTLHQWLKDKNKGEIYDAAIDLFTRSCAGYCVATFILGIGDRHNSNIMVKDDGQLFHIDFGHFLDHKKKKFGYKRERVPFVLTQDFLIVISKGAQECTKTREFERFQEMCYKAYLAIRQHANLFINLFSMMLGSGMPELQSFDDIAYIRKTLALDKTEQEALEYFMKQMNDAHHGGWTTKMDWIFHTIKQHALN

With `NC(=O)c1ccc(Oc2nccc(-c3c(-c4ccc(F)cc4)ncn3C3CCNCC3)n2)cc1`, the inhibition is 5.38% in [1]; 1.1% in [2]; -0.11% in [3]; -2.65% in assay [4]; -1.89% in [5]; 6.13% in assay [6]. Also, the inhibition worked out at 8.85% in [7]; 0.53% in [8]; 5.87% in assay [9]; 2.26% in [10]; 2.71% in assay [11]; 2.48% in assay [12].
Regarding `COc1cc(N2CCN(C(C)C)CC2)ccc1Nc1nc(Nc2ccc(F)cc2C(=O)NC[C@@H](O)CO)c2cc[nH]c2n1`, the inhibition in [1] is 5.1%; in assay [2], -4.86%; in assay [3], 2.68%; in [13], 2.09%; in [14] it was 9.88%; in assay [15] it was 4.89%. Also, the inhibition in assay [16] was 6.16%; in [17] it was -0.21%; in [18], 4.89%; in assay [19] it was -2.16%; in assay [20] it was 2.97%; in assay [4], -0.39%. Further, the inhibition in assay [5] is 3.84%; in assay [6], 4.55%; in [7] it was 2.69%; in assay [8], 1.37%; in assay [9], 3.4%; in [10] it was -3.83%. Besides, the figures for the inhibition in assay [11] and in [12] were -1.08% and 1.31%, respectively.
For the molecule `COc1cc2ncn(-c3cc(OCc4cccs4)c(C(N)=O)s3)c2cc1OC`, the inhibition in assay [1] was 4.45%; in assay [2] it was 0.87%; in assay [13] it was 16.9%; in assay [14] it was 12.3%; in [15], 3.88%; in assay [16] it was 5.4%. Further, the inhibition in [17] stood at 0.78%; in assay [18] it was 1.21%; in assay [19], 2%; in assay [20] it was 1.93%; in assay [4], 1.92%; in assay [5] it was 7.84%. Besides, the inhibition is 2.89% in assay [6]; 8.89% in assay [7]; 2.03% in assay [8]; 12.9% in [9]; 4.6% in assay [10]; -3.17% in [11]. Besides, the inhibition in [12] stood at 0.03%.
`Fc1ccc(-c2nc3n(c2-c2ccncc2)CCS3)cc1`: the inhibition is 4.33% in assay [1]; -1.07% in assay [2]; -0.89% in assay [3]; 19.8% in assay [13]; 67.4% in [14]; 8.81% in assay [15]. The inhibition is 13.1% in [16]; 1.46% in [17]; 5.36% in assay [18]; 1.62% in assay [19]; 3.41% in assay [20]; -1.99% in [4]. Also, the inhibition is -4.38% in assay [5]; 3.77% in [6]; 4.45% in [7]; 3.17% in assay [8]; 4.9% in [9]; -3.93% in [10]. The inhibition in [11] is 0.29%; in assay [12], -3.68%.
In the case of `NS(=O)(=O)c1ccc(N/N=C2\C(=O)Nc3ccc(-c4cnco4)cc32)cc1`, the inhibition in assay [1] was 3.04%; in assay [2], -2.14%; in assay [3] it was -0.18%; in [13], 2.88%; in assay [14] it was 2.83%; in assay [15], 0.43%. For the same molecule, the inhibition is 2.84% in [16]; 2.15% in assay [17]; 2.61% in assay [18]; 2.22% in assay [19]; 5.43% in assay [20]; -1.9% in assay [4]. In addition, the inhibition in [5] is -0.75%; in assay [6] it was 1.34%; in [7], -0.11%; in assay [8], 0.72%; in assay [9], -0.54%; in [10], 1.44%. For the same molecule, the inhibition in assay [11] was 2.18%; in assay [12], -0.25%.
As to `Cc1ccc(NC(=O)c2ccoc2)cc1-c1ccc(C(=O)NCC2CC2)cc1`, the inhibition in [1] is 2.32%; in assay [2] it was -2.54%; in [3] it was -1.92%; in assay [15], 27.8%; in [16] it was 61.2%; in [17], 2.82%. The inhibition is 0.81% in assay [18]; 2.37% in [19]; 1.97% in [20]; -1.34% in assay [4]; -0.85% in [5]; 2.81% in assay [6]. The inhibition is 3.57% in assay [7]; 1.77% in [8]; 2.51% in assay [9]; 1.89% in [10]; -1.62% in [11]; 0% in assay [12].

A word on the inhibition: it is the relative decrease from the control value, in per cent.

For the origin of these results see ChEMBL document CHEMBL1961873, “Compounds: GSK PKIS; Assays: Nanosyn kinase panel” (2012).
